Source: PubChem BioAssay
The source made the active and inactive calls.

How the values were obtained:
[1] = small molecules captured by biotinylated probe aFSTL3 – biochemical, small-molecule microarray, fluorescence 635/667, stem cell growth factor project, primary screen (AID 1064); conditions: higher = more signal;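 further: measures binding of the biotinylated anti-FSTL3 antibody to printed compounds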
[2] = binders from COS7 lysate, DM2A8 probe, primary screen, torsin A project, cell lysate, small-molecule microarray, fluorescence 635/667 (AID 1065); conditions: higher = more signal, COS7 lysate expressing mutant human TOR1A
[3] = small molecules captured by biotinylated probe aFGF2 – biochemical, small-molecule microarray, fluorescence 635/667, stem cell growth factor project, primary screen (AID 1067); conditions: higher = more signal;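 further: measures binding of biotinylated aFGF2 protein to printed compounds on slides; z-score merges feature fluorescence and signal-to-noise across triplicate slides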
[4] = small molecules captured by biotinylated probe aFGF10 – biochemical, small-molecule microarray, fluorescence 635/667, stem cell growth factor project, primary screen (AID 1071); conditions: higher = more signal;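 further: score merges 667 nm spot intensity and signal to noise from triplicate slides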
[5] = target: Neurogenic locus notch homolog protein 2 (Homo sapiens) (UniProt Q04721); test: small molecules binding Notch2 protein – biochemical, small-molecule microarray, 635 nm fluorescence, stem cell growth factors, primary screen (AID 1073); conditions: higher = more signal
[6] = target: Pro-neuregulin-1, membrane-bound isoform (Homo sapiens) (UniProt Q02297); test: small molecules binding neuregulin-1 protein – biochemical, small-molecule microarray, fluorescence 635/667, psychiatric disease protein project, primary screen (AID 1075); conditions: NRG1 binding, 635 nm fluorescence, higher = more signal;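 further: score combines 667 nm spot fluorescence with signal to noise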
Chain of Pro-neuregulin-1, membrane-bound isoform (Homo sapiens) (Q02297 whole entry, looked up, the tested form may be a part, canonical isoform): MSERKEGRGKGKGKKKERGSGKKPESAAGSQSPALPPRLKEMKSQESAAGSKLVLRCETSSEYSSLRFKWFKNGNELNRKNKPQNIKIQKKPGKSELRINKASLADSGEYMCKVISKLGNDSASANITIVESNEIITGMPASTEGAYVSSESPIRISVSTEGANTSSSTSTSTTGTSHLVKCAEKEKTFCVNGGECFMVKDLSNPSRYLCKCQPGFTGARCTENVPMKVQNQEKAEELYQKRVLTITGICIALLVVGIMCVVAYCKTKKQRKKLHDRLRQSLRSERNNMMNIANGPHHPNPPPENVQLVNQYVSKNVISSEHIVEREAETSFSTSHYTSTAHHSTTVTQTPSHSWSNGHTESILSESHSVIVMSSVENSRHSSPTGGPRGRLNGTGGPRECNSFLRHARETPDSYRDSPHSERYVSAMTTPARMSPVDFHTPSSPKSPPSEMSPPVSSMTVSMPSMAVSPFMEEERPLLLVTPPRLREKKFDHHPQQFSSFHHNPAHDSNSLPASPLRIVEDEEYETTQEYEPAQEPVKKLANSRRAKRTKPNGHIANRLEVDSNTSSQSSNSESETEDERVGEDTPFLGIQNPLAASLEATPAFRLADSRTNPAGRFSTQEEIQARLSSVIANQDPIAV

[7] = test system: Neuregulin-1 EGF-like domain; test: small molecules binding NRG1 EGF domain – biochemical, small-molecule microarray, 635 nm fluorescence, primary screen (AID 1081); conditions: higher = more signal;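 further: binding of the protein to compounds printed on small-molecule microarray slides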
[8] = FRG1 expression reporter modulators in myotubes – cell-based, C2C12 myotubes, firefly/Renilla luciferase, luminescence, FRG1 inhibition for FSHD, primary screen (AID 1084); conditions: FRG1 promoter luciferase, higher = more signal, called active from +8 up or from −8 down
[9] = small molecules captured by biotinylated probe aFST – biochemical, small-molecule microarray, fluorescence 635/667, stem cell growth factor project, primary screen (AID 1086); conditions: higher = more signal;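 further: score merges 667 nm fluorescence with signal-to-noise of each printed compound spot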
[10] = binders of probe aHhip on microarray, primary screen, stem cell growth factor project, biochemical, small-molecule microarray, fluorescence 635/667 (AID 1087); conditions: higher = more signal;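 further: score merges spot fluorescence at 667nm with spot signal to noise ratio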
[11] = test system: PRMT1 (protein arginine N-methyltransferase 1); test: small molecules binding arginine methyltransferase PRMT1 – biochemical, small-molecule microarray, 635 nm fluorescence, primary screen (AID 1088); conditions: higher = more signal;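 further: binding of Prmt1 protein to compounds spotted on small-molecule microarray slides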
[12] = growth effects on S. cerevisiae YJM789 – YJM789 clinical isolate, OD600, 24 h, basal, primary screen (AID 1089); conditions: higher = more signal, called active from +8 up or from −8 down;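 further: growth of clinical yeast isolate S. cerevisiae YJM 789 seeded 1000 cells per well; test concentration not given here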
[13] = S. pombe growth modifiers, basal conditions – strain 972, OD600, 24 h, no modulator, primary screen (AID 1090);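 further: basal condition with compound alone and no growth modifier present; test concentration not given here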; conditions: S. pombe 972 growth, higher = more signal, called active from +8 up or from −8 down
[14] = budding yeast growth modifiers under rapamycin – strain BY4716, OD600, 96 h, primary screen (AID 1091); further: test concentration not given here; conditions: S. cerevisiae BY4716 + rapamycin, higher = more signal, called active from +8 up or from −8 down
[15] = target: Torsin-1A-interacting protein 2 (Homo sapiens) (UniProt Q8NFQ8); test: small molecules binding lysate-expressed LULL1 – cell lysate, human LULL1 lysate, 635/667 nm fluorescence, primary screen (AID 1092); conditions: small-molecule microarray, hLULL1 lysate binding, 635 nm fluorescence; higher = more signal;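 further: probe is lysate of COS7 cells overexpressing human LULL1; score merges per-feature 667 nm fluorescence with signal-to-noise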
Chain of Torsin-1A-interacting protein 2 (Homo sapiens) (Q8NFQ8 whole entry, looked up): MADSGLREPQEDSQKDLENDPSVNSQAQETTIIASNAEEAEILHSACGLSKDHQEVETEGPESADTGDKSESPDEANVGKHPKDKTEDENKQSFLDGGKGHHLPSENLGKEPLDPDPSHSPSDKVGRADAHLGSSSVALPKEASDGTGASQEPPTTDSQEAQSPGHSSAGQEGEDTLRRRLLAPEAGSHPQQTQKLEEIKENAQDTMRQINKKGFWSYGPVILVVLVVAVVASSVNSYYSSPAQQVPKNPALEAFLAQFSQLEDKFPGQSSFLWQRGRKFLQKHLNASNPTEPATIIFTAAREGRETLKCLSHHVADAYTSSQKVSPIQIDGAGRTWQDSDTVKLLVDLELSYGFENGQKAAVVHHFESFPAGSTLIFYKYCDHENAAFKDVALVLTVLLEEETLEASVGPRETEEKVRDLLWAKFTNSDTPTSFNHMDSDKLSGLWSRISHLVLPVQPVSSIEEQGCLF

[16] = optical density change of DRC41 E. coli – strain DRC41, OD650, 24 h, E. coli filamentation project, primary screen (AID 1093);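 further: MC1000 strain lacking acrAB efflux and sulA so SOS filamentation is blocked; test concentration not given here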; conditions: E. coli DRC41 growth, higher = more signal, called active from +8 up or from −8 down
[17] = probe aLefty2 binding to arrayed compounds – biochemical, biotinylated probe, 635/667 nm fluorescence, primary screen (AID 1094); conditions: small-molecule microarray, higher = more signal;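 further: score merges spot fluorescence near 667 nm with spot signal-to-noise ratio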
[18] = test system: Noggin (protein binding on small-molecule microarray); test: small molecules binding Noggin protein – biochemical, 635/667 nm fluorescence, primary screen (AID 1095); conditions: 635 nm fluorescence, higher = more signal;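 further: score merges 667 nm feature fluorescence with signal to noise over triplicate slides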
[19] = target: Neurogenic locus notch homolog protein 3 (Homo sapiens) (UniProt Q9UM47); test: small molecules binding NOTCH3 protein – biochemical, 635/667 nm fluorescence, primary screen (AID 1096); conditions: small-molecule microarray, 635 nm fluorescence, higher = more signal
Chain of Neurogenic locus notch homolog protein 3 (Homo sapiens) (Q9UM47 whole entry, looked up): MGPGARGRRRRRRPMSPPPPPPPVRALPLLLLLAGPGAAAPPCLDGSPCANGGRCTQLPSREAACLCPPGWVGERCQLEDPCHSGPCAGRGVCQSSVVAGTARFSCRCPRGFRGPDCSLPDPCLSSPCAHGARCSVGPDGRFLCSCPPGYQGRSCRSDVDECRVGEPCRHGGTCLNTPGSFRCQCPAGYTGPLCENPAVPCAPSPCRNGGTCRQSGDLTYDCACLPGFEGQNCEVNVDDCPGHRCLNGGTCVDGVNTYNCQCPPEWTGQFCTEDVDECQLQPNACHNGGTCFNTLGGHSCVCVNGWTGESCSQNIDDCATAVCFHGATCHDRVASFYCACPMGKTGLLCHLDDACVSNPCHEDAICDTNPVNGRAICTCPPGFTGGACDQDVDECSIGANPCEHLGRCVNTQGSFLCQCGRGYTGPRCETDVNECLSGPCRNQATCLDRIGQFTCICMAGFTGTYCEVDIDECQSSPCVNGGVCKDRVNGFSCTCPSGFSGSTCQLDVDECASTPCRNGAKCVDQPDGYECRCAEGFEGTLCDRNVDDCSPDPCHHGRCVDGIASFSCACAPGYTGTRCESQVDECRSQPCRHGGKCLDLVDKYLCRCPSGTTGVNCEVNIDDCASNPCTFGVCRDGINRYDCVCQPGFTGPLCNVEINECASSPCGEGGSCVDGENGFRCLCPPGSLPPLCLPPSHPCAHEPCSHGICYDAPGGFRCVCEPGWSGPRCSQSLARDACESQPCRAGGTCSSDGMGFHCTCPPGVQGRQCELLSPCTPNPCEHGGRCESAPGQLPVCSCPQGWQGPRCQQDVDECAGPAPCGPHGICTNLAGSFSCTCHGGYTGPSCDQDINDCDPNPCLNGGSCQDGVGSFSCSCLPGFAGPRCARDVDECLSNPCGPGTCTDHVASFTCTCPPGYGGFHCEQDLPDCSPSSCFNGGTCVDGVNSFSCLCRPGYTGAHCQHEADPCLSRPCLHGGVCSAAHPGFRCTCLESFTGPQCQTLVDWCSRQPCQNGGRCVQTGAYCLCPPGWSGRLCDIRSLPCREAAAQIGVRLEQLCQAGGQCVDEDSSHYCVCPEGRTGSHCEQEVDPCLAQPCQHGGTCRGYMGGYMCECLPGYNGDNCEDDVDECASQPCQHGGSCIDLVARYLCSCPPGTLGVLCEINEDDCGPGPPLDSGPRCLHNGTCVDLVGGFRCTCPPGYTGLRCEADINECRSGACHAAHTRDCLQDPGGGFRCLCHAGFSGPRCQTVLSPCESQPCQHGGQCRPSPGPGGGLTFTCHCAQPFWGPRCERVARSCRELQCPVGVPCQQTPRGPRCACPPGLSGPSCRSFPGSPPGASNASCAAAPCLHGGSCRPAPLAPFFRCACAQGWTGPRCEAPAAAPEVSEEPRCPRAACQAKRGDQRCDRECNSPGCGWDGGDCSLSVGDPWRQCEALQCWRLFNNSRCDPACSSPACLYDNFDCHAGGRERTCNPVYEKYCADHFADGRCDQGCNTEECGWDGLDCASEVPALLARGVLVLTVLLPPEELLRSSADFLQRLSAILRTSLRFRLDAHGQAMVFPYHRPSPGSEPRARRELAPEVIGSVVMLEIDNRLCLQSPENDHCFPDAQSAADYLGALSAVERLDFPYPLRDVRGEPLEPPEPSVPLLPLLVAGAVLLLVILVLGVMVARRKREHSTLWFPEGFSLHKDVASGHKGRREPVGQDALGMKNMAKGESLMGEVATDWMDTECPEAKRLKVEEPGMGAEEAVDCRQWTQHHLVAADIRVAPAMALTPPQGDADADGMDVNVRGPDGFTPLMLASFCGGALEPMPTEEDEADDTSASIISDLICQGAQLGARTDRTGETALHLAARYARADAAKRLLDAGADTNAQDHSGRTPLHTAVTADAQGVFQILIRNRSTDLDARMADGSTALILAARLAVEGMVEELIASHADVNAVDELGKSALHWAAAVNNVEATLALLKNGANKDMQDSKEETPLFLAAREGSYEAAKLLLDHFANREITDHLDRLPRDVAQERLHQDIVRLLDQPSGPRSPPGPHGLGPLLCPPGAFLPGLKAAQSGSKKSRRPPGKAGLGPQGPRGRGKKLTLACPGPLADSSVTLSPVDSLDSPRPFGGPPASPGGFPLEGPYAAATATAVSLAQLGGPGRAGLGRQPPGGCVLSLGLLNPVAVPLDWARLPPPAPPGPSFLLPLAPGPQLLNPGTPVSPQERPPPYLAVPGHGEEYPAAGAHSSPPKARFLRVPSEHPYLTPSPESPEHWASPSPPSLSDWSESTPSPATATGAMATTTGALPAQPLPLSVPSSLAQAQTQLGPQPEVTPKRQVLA

[20] = probe aEGFR binding to arrayed compounds – biochemical, biotinylated probe, 635/667 nm fluorescence, primary screen (AID 1097); conditions: small-molecule microarray, higher = more signal;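 further: probe is a biotinylated anti-EGFR antibody binding compounds printed on slides; score combines fluorescence near 667 nm and signal to noise of each spot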

In the case of `C=CC[C@@]1(C(=O)NCc2ccccc2)N=C(c2ccc(OCCCO)cc2)O[C@@H]1c1ccccc1CN=[N+]=[N-]`, the composite z-score [1] is reported as 0.351, the composite z-score [2] is reported as -0.651 and the composite z-score [3] is reported as 0.153. The composite z-score [4] was 0.799, the composite z-score [5] was 1.54 and the composite z-score [6] was 1.57. For the same molecule, the composite z-score [7] was 1.2, the z-score [8] was -2.56 (inactive) and the composite z-score [9] was 1.44. The composite z-score [10] was -0.0237, the composite z-score [11] was 0.985 and the z-score [12] was 0.371 (inactive). For the same molecule, the z-score [13] was 1.68 (inactive), the z-score [14] was 4.84 (inactive) and the composite z-score [15] was 3.17. The z-score [16] was -0.759 (inactive), the composite z-score [17] was 0.418 and the composite z-score [18] was 0.0824. It also gave a composite z-score [19] of 0.901 and a composite z-score [20] of 0.0149.

Work on `CN1C(=O)C2C=CC(C(O)C(C)(C)C)N(Nc3ccccc3)C2C1=O` (stereo not given) yielded a composite z-score [1] of 0.207, a composite z-score [2] of -0.565 and a composite z-score [3] of -0.14. For the same molecule, the composite z-score [4] was -0.181, the composite z-score [5] was 0.0262 and the composite z-score [6] was 1.4. The composite z-score [7] was 0.291, the z-score [8] was -0.269 (inactive) and the composite z-score [9] was 0.0082. The composite z-score [10] was -0.173, the composite z-score [11] was -0.316 and the z-score [12] was 0.392 (inactive). For the same molecule, the z-score [13] was 1 (inactive), the z-score [14] was 0.949 (inactive) and the composite z-score [15] was 3.16. For the same molecule, the z-score [16] was -0.971 (inactive), the composite z-score [17] was -0.266 and the composite z-score [18] was -0.611. The composite z-score [19] was -0.784 and the composite z-score [20] was -0.19.

`O=C1C2C=CC(C(O)c3ccc(-c4ccccc4)s3)N(Nc3ccccc3F)C2C(=O)N1c1ccccc1` (stereo not given) gave a composite z-score [1] of 0.623, a composite z-score [2] of 0.0116 and a composite z-score [3] of 0.0352. It also gave a composite z-score [4] of 0.243, a composite z-score [5] of 1.58 and a composite z-score [6] of 1.65. The composite z-score [7] was 1.28, the z-score [8] was 1.72 (inactive) and the composite z-score [9] was 0.955. For the same molecule, the composite z-score [10] was -0.0296, the composite z-score [11] was 1.33 and the z-score [12] was 0.264 (inactive). The z-score [13] was 0.167 (inactive), the z-score [14] was 1.58 (inactive) and the composite z-score [15] was 2.85. The z-score [16] was -1.82 (inactive), the composite z-score [17] was 0.207 and the composite z-score [18] was -0.243. It also gave a composite z-score [19] of 1.02 and a composite z-score [20] of 0.232.

`Cc1ccc(S[C@]2(C(=O)NCCCN(C)C)CC(=O)N(Cc3ccccc3)[C@@H]2c2ccc(CO)cc2)cc1` showed a composite z-score [1] of 1.15, a composite z-score [2] of -0.533 and a composite z-score [3] of -0.145. It also gave a composite z-score [4] of -0.193, a composite z-score [5] of -1.24 and a composite z-score [6] of -0.234. The composite z-score [7] was -1.11, the z-score [8] was -1.76 (inactive) and the composite z-score [9] was -0.101. For the same molecule, the composite z-score [10] was -0.409, the composite z-score [11] was 1.25 and the z-score [12] was -0.933 (inactive). The z-score [13] was -1.18 (inactive), the z-score [14] was -1.03 (inactive) and the composite z-score [15] was 2.01. For the same molecule, the z-score [16] was -0.0465 (inactive), the composite z-score [17] was 0.555 and the composite z-score [18] was -0.511. The composite z-score [19] was -0.631 and the composite z-score [20] was -0.152.
